Assay results: PubChem BioAssay AID436 (Emory University Molecular Libraries Screening Center, 2006)
Hit rate of the full screen: of about 72,000 compounds, about 350 (0.49%) were called active. The sample holds actives, similar compounds and a random draw of the others, so the mix is not that of the screen. Unmarked numbers belong to inactive results.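 Rule for the calls: active = activity remaining at or below 50% of control, provided the compound also passes the data quality filters; inactive = the rest, including low values that fail the filters.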

molecular target: Ubiquitin carboxyl-terminal hydrolase BAP1 (Homo sapiens) (UniProt Q92560); assay: BAP1 ubiquitin hydrolase activity blockers – biochemical, Ub-AMC fluorescence, kinetic, primary screen (AID 436); conditions: recombinant BAP1, Ub-AMC hydrolysis fluorescence kinetic; at 20 µM; hits give low values;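 note: 100% = DMSO wells rate and 0% = substrate alone blank rate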
Sequence (Q92560 whole entry, looked up): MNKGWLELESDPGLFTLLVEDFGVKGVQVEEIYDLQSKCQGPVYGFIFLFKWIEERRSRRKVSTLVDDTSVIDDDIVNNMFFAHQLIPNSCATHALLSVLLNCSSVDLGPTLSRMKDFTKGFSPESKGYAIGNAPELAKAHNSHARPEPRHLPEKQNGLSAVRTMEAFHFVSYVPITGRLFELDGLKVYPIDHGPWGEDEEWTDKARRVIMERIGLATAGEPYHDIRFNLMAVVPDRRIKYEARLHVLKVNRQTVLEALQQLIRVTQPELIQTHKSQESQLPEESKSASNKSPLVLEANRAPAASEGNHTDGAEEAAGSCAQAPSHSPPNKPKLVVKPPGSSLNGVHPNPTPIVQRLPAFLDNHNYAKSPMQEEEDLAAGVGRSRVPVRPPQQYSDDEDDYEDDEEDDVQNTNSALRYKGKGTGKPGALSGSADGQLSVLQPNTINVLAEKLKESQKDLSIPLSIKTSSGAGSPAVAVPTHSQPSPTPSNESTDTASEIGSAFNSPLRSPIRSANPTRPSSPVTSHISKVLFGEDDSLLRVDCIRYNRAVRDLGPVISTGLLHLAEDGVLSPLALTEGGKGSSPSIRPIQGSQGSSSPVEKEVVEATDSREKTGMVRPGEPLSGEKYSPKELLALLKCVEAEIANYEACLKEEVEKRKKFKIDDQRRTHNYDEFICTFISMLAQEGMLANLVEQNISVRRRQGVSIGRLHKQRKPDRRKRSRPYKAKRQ

| Compound | activity remaining (% of control) |
| --- | --- |
| CC(C)(C)c1ccc(OCC(O)CN2CCN(c3ccccc3F)CC2)cc1 (stereo not drawn) | 152% |
| COc1cc(NC(=O)COc2ccccc2)c(OC)cc1Cl | 141% |
| COc1cc(-c2nnc(SCC(=O)c3ccc(Cl)cc3)o2)cc(OC)c1OC | 135% |
| Cc1cc(C)nc(NS(=O)(=O)c2ccc(NC(=O)c3ccc(F)cc3)cc2)n1 | 67.2% |
| COc1ccc(NC(=O)c2sc(-c3ccccc3)nc2C)cc1 | 117% |
| O=C1CSC(c2ccc([N+](=O)[O-])cc2)N1c1ccc(Br)cc1 (stereo not drawn) | 83.1% |
| O=C(O)CCCC(=O)NC1=NCCS1 | 91.1% |
| O=C(CC(=O)Nc1ccc2c(c1)Cc1cc([N+](=O)[O-])ccc1-2)Nc1ccc2c(c1)Cc1cc([N+](=O)[O-])ccc1-2 | 74% |
| CCOC(=O)c1ccc2nc(C34CC5CC(CC(C5)C3)C4)ccc2c1 | 126% |
| CCOC(=O)C(=O)N1c2ccccc2C(C)(c2ccccc2)CC1(C)C (stereo not drawn) | 108% |
| CCCOC(=O)c1ccc(NC(=O)c2ccc(OC)cc2)cc1 | 167% |
| O=C(Cc1cccc2ccccc12)Nc1ccccc1-c1nc2ccccc2s1 | 75.2% |
| CC(C)(C)C(O)Cn1c(=N)n(Cc2ccc(Cl)cc2)c2ccccc21 (stereo not drawn) | 201% |
| O=C(Nc1ccc(-c2cn3ccccc3n2)cc1)c1ccc(Br)cc1 | 63.1% |
| O=S(=O)(c1cccc(S(=O)(=O)N2CCC(n3nnc4ccccc43)CC2)c1)N1CCCCC1 | 42.6% (active) |
| Cc1ccc(S(=O)(=O)NCCN=Cc2ccc3c(c2)OCO3)cc1 | 99.1% |
| CCOC(=O)C(C(=O)OCC)n1ccc(=O)[nH]c1=O | 71.2% |
| O=C(Nc1nc2c(s1)C(=O)CCC2)c1ccccc1Cl | 51.9% |
| Cc1cccc(C)c1OCC(O)CN1CCCCC1 (stereo not drawn) | 59.4% |

| Compound | activity remaining (% of control) |
| --- | --- |
| Cn1c(C(C)(O)C(O)(c2ccccc2)c2ccccc2)nc2ccccc21 (stereo not drawn) | 90.5% |
| COC(=O)c1sc(-c2ccccc2)cc1NC(=O)c1ccc(S(=O)(=O)N2CCOCC2)cc1 | 193% |
| COc1ccccc1NS(=O)(=O)c1cc(C(=O)c2ccc(Br)cc2)ccc1C | 78.7% |
| Brc1ccc(-c2nc3ccccc3nc2-c2ccccc2)cc1 | 66.2% |
| O=C(Nc1cc2cccc([N+](=O)[O-])c2oc1=O)c1ccccc1[N+](=O)[O-] | 61.5% |
| Cc1cc(O)c2c(=O)c(-c3csc(C)n3)c(C(F)(F)F)oc2c1 | 130% |
| COCCc1nnc(NC(=O)c2ccc([N+](=O)[O-])cc2)s1 | 111% |
| Cc1ccc(S(=O)(=O)N2CCC(N3CCCCCC3)CC2)cc1 | 79.2% |
| Cc1cccc2cc(CN(Cc3ccc4c(c3)OCO4)Cc3nnnn3C3CCCC3)c(=O)[nH]c12 | 53.1% |
| CC(C)c1ccc2c(c1)c(SC(C)(C)C)c(CC(C)(C)C(=O)O)n2Cc1ccc(Cl)cc1 | 17.2% (active) |
| COc1cc(C(=O)Nc2ccc(Cl)cc2[N+](=O)[O-])cc(OC)c1OC | 87.7% |
| Cn1c(=N)n(CC(=O)c2ccco2)c2ccccc21 | 76.8% |
| O=C1c2ccccc2-c2onc3c(N4CCCC4)ccc1c23 | 60.4% |
| CC(C)C(O)(c1ccccc1)c1cc[n+](C)cc1 (stereo not drawn) | 229% |
| O=C1C2C3C=CC(O3)C2C(=O)N1c1ccc(Br)cc1[N+](=O)[O-] (stereo not drawn) | 77.6% |
| CC(C)C(=O)N1c2ccccc2NC2=C(C(=O)CC(c3ccccc3)C2)C1c1ccc(F)cc1 (stereo not drawn) | 63.6% |
| CCOC(=O)c1c(NC(=O)c2cccnc2)sc2c1CCCC2 | 131% |
| Fc1ccc2nc(N3CCCCC3)sc2c1 | 108% |
| Fc1ccc(-c2ccc(-c3nn4c(-c5ccco5)nnc4s3)o2)cc1 | 49.1% (active) |
